# Experimental data published in PubChem BioAssay (NCATS).
# Records with an inconclusive call do not appear. Unmarked numbers belong to inactive results. Active and inactive are the calls of the source. The call rests on the fitted dose curve; in most records, active means well fitted inhibition curve with a large enough effect; inconclusive means small, poorly fitted or top-dose-only effect; inactive means flat fitted curve, though single readings scatter. Where a SMILES comes first, the peptide text is derived from it. The star is where a group is joined. βNA = c1ccc2cc(N*)ccc2c1; Cbz = O=C(OCc1ccccc1)*
# Legend:
# Assay in all cases: Cytotoxic Profiling of Annotated Libraries Using Quantitative High-Throughput Screening (AID 1296008); further: nearly all actives have a fitted effect of over 60% in size
# Details in all cases: Five cell lines viability, CellTiter-Glo ATP luminescence, 48-72 h; max response: active compounds read low
# CRL-7250 = normal cell line; tested on: CRL-7250
# Outline: (§1)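 Compounds were pin-transferred onto cells and incubated 48 or 72 hr at 37 degree Celsius, 95% humidity. CellTiter-Glo was added, plates sat 10 min at room temperature, then ATP-coupled luminescence was imaged as the viability read-out.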
# HEK293 = tested on: HEK293
# Outline: as §1
# HaCat = tested on: HaCat
# Outline: as §1
# KB-3-1 = tested on: KB-3-1
# Outline: as §1
# NIH3T3 = tested on: NIH3T3
# Outline: as §1
# On the % scale 0 is the no-effect control and ±100 the full control effect; potency means the concentration at half of the fitted maximal effect.
smiles,measurement,setting,value
N#CN1CCC[C@@H](n2nc(-c3ccc(Oc4ccc(F)cc4F)cc3)c(C(N)=O)c2N)C1,max response,CRL-7250,-1.33%
same,max response,HEK293,-4.05%
same,outcome,HaCat,inactive
same,outcome,KB-3-1,inactive
same,max response,NIH3T3,1.04%
Cc1ccc(-c2c(-c3nn(C)c4ncnc(N5CCC(N6CCCCC6)C5)c34)cnn2C)cc1 (stereo not given),outcome,CRL-7250,inactive
same,max response,HEK293,-1.32%
same,outcome,HaCat,inactive
same,outcome,KB-3-1,inactive
same,max response,NIH3T3,4.76%
COC(=O)C1=CO[C@@H](O[C@@H]2O[C@H](CO)[C@@H](O)[C@H](O)[C@H]2O)C2C1CC(O)C2C (stereo not given in full),max response,CRL-7250,-13.7%
same,max response,HEK293,0.336%
same,outcome,HaCat,inactive
same,outcome,KB-3-1,inactive
same,max response,NIH3T3,-5.32%
COc1ccc2c(c1)N1C(=O)C[C@@]34C=CC[N@+]5([O-])CC[C@H]2[C@H](CC3)[C@@]145,max response,CRL-7250,0.465%
same,outcome,HEK293,inactive
same,max response,HaCat,0.691%
same,outcome,KB-3-1,inactive
same,max response,NIH3T3,-2.66%
CCCSc1nc(NC2CC2c2ccc(F)c(F)c2)c2nnn(C3CC(OCCO)C(O)C3O)c2n1 (stereo not given),outcome,CRL-7250,inactive
same,Potency,HEK293,18.4 µM (active)
same,outcome,HaCat,inactive
same,max response,KB-3-1,-19.7%
same,max response,NIH3T3,-3.04%
C[C@]1(O)CC[C@@H]2C(C(=O)O)=CO[C@@H](O[C@@H]3O[C@H](COC(=O)/C=C/c4ccc(O)c(O)c4)[C@@H](O)[C@H](O)[C@H]3O)[C@@H]21,outcome,CRL-7250,inactive
same,max response,HEK293,0.933%
same,outcome,HaCat,inactive
same,max response,KB-3-1,9.19%
same,outcome,NIH3T3,inactive
C/C=C(\C)C(=O)OCC1OC(OC2OC(CO)C(O)C(O)C2O)C(O)C(O)C1O (stereo not given),outcome,CRL-7250,inactive
same,max response,HEK293,-3.96%
same,outcome,HaCat,inactive
same,outcome,KB-3-1,inactive
same,max response,NIH3T3,-3.87%
N#Cc1cccc(-c2c[nH]c3ncnc(N4CCOCC4)c23)c1,outcome,CRL-7250,inactive
same,max response,HEK293,-6.95%
same,outcome,HaCat,inactive
same,max response,KB-3-1,-3.64%
same,outcome,NIH3T3,inactive
CC1(C)OC(=O)CC(O)C2(C)C1CC(=O)C1(C)C2C(O)CC2(C)C(c3ccoc3)OC(=O)C3OC321 (stereo not given),max response,CRL-7250,-14.5%
same,outcome,HEK293,inactive
same,max response,HaCat,-9.13%
same,outcome,KB-3-1,inactive
same,max response,NIH3T3,-11.7%
N#Cc1ccc(C2CCCc3cncn32)cc1 (stereo not given),max response,CRL-7250,-28.9%
same,max response,HEK293,-80.6%
same,max response,HaCat,3.15%
same,outcome,KB-3-1,inactive
same,outcome,NIH3T3,inactive
CC(C)=CCc1c(O)cc2oc3cc(C)cc(O)c3c2c1C,max response,CRL-7250,2.07%
same,max response,HEK293,-2.32%
same,outcome,HaCat,inactive
same,max response,KB-3-1,-6.44%
same,max response,NIH3T3,3.67%
OC[C@H]1O[C@@H](O[C@H]2[C@H](O)[C@@H](CO)O[C@@H](OCc3ccccc3)[C@@H]2O[C@@H]2OC[C@](O)(CO)[C@H]2O)[C@H](O)[C@@H](O)[C@@H]1O,max response,CRL-7250,-8.44%
same,max response,HEK293,-1.87%
same,outcome,HaCat,inactive
same,max response,KB-3-1,7.58%
same,max response,NIH3T3,1.27%
COC(=O)/C=C/c1ccc(O[C@@H]2O[C@H](CO)[C@@H](O)[C@H](O)[C@H]2O)cc1,max response,CRL-7250,-1.55%
same,max response,HEK293,-5.47%
same,outcome,HaCat,inactive
same,max response,KB-3-1,2.42%
same,outcome,NIH3T3,inactive
OC[C@@]1(O)CO[C@H](OC[C@H]2O[C@@H](OC(CCCCc3ccc(O)cc3)CCc3ccc(O)cc3)[C@H](O[C@H]3OC[C@](O)(CO)[C@H]3O)[C@@H](O)[C@@H]2O)[C@@H]1O (stereo not given in full),max response,CRL-7250,-11.2%
same,max response,HEK293,-13.7%
same,outcome,HaCat,inactive
same,max response,KB-3-1,2.31%
same,outcome,NIH3T3,inactive
O=C(O)C[C@H]1CCC(=O)[C@@H]1C/C=C\CCO,outcome,CRL-7250,inactive
same,max response,HEK293,0.813%
same,outcome,HaCat,inactive
same,max response,KB-3-1,0.282%
same,outcome,NIH3T3,inactive
CC1(C)CC[C@]2(C(=O)O)CC[C@]3(C)C(=CCC4[C@@]5(C)C[C@@H](O)[C@H](O)[C@@](C)(CO)C5CC[C@]43C)C2C1 (stereo not given in full),outcome,CRL-7250,inactive
same,max response,HEK293,2.88%
same,outcome,HaCat,inactive
same,max response,KB-3-1,-4.17%
same,max response,NIH3T3,-3.06%
CC1(C(=O)O)CC[C@]2(C(=O)OC3OC(CO)C(O)C(O)C3O)CC[C@]3(C)C(=CCC4[C@@]5(C)CC[C@H](OC6OCC(O)C(O)C6OC6OC(CO)C(O)C(O)C6O)C(C)(C)C5CC[C@]43C)C2C1 (stereo not given in full),max response,CRL-7250,0.0336%
same,max response,HEK293,-7.14%
same,outcome,HaCat,inactive
same,outcome,KB-3-1,inactive
same,max response,NIH3T3,0.38%
CC(C)[C@](O)(c1ccc2cc(OC(F)F)c(OC(F)F)cc2c1)c1cn[nH]n1,outcome,CRL-7250,inactive
same,max response,HEK293,-21.3%
same,outcome,HaCat,inactive
same,max response,KB-3-1,-6.26%
same,max response,NIH3T3,1.17%
C[C@@H]1C(=O)O[C@H]2[C@H]1CC[C@@]1(C)C(=O)C=C[C@@](C)(O)[C@H]21,max response,CRL-7250,-5.99%
same,outcome,HEK293,inactive
same,max response,HaCat,-2.04%
same,max response,KB-3-1,1.69%
same,max response,NIH3T3,4.77%
COc1ccccc1Oc1c(NS(=O)(=O)c2ccc(C)cn2)nc(-c2ccncc2)nc1OC,max response,CRL-7250,3.94%
same,max response,HEK293,-4.09%
same,outcome,HaCat,inactive
same,outcome,KB-3-1,inactive
same,max response,NIH3T3,0.566%
CC(=O)O[C@H]1[C@H](O[C@H]2CC[C@]34C[C@]35CC[C@]3(C)[C@@H]([C@@]6(C)CC[C@@H](C(C)(C)O)O6)[C@@H](O)C[C@@]3(C)[C@@H]5C[C@H](O[C@@H]3O[C@H](CO)[C@@H](O)[C@H](O)[C@H]3O)[C@H]4C2(C)C)OC[C@@H](OC(C)=O)[C@@H]1O,max response,CRL-7250,-0.709%
same,max response,HEK293,-4%
same,outcome,HaCat,inactive
same,outcome,KB-3-1,inactive
same,max response,NIH3T3,1.91%
CO[C@@H]1[C@]2(O)C(=O)N3/C=C\C(C)(C)c4[nH]c5ccccc5c4/C=C\3C(=O)N2[C@]23[C@H](CO)C(C)(C)N2c2ccccc2[C@]13O,max response,CRL-7250,1.93%
same,max response,HEK293,0.736%
same,max response,HaCat,-14.4%
same,max response,KB-3-1,7.79%
same,outcome,NIH3T3,inactive
Cc1oc2nc3c(c(NC(=O)CN4CCCC4=O)c2c1C)CCCC3,max response,CRL-7250,3.82%
same,max response,HEK293,-1.01%
same,outcome,HaCat,inactive
same,max response,KB-3-1,8.69%
same,outcome,NIH3T3,inactive
CC1OC(O[C@@H]2[C@H](O)[C@@H](OC3OC(CO)C(O)C(O)C3O)[C@H](OC(=O)[C@]34CCC(C)(C)C[C@H]3C3=CCC5[C@@]6(C)CC[C@H](O[C@@H]7O[C@H](C(=O)O)[C@@H](O)[C@H](O[C@@H]8OC[C@@H](O)[C@H](O)[C@H]8O)[C@H]7O[C@@H]7O[C@H](CO)[C@H](O)[C@H](O)[C@H]7O)[C@@](C)(C=O)C6CC[C@@]5(C)[C@]3(C)C[C@H]4O)O[C@@H]2C)C(O)C(O)C1OC1OCC(O)C(O)C1O (stereo not given in full),max response,CRL-7250,-3.77%
same,max response,HEK293,-1.1%
same,outcome,HaCat,inactive
same,outcome,KB-3-1,inactive
same,outcome,NIH3T3,inactive
CC1=CC(=O)C2C(C)(C)CCC[C@]2(C)[C@H]1CC[C@H](C)CC(=O)O (stereo not given in full),max response,CRL-7250,-2.16%
same,max response,HEK293,-12.7%
same,outcome,HaCat,inactive
same,outcome,KB-3-1,inactive
same,outcome,NIH3T3,inactive
C=C(CCO[C@@H]1O[C@H](CO)[C@@H](O)[C@H](O)[C@H]1O)C(=O)O,max response,CRL-7250,-12.8%
same,max response,HEK293,-3.91%
same,outcome,HaCat,inactive
same,outcome,KB-3-1,inactive
same,max response,NIH3T3,-0.513%
O=C1C(Cl)=C(N2CCOCC2)C(=O)N1c1ccc(Cl)c(Cl)c1,outcome,CRL-7250,inactive
same,max response,HEK293,-3.24%
same,outcome,HaCat,inactive
same,outcome,KB-3-1,inactive
same,outcome,NIH3T3,inactive
CC(C)(O)C1CC=C(C(=O)OC[C@H]2O[C@@H](Oc3cc(C(=O)O)cc(O)c3O)[C@H](O)[C@@H](O)[C@@H]2O)CC1 (stereo not given in full),max response,CRL-7250,1.76%
same,max response,HEK293,3.21%
same,outcome,HaCat,inactive
same,outcome,KB-3-1,inactive
same,outcome,NIH3T3,inactive
COc1cc([C@@H](O[C@@H]2O[C@H](CO)[C@@H](O)[C@H](O)[C@H]2O)[C@@H]2CO[C@H](c3ccc(O)c(OC)c3)[C@H]2CO)ccc1O,outcome,CRL-7250,inactive
same,max response,HEK293,2.55%
same,max response,HaCat,0.823%
same,max response,KB-3-1,-3.03%
same,outcome,NIH3T3,inactive
C=C1C[C@]23C[C@@]1(O)CC[C@H]2[C@@]12C=C[C@H](O)[C@@](C)(C(=O)O1)[C@H]2[C@@H]3C(=O)O,max response,CRL-7250,0.765%
same,max response,HEK293,-0.839%
same,outcome,HaCat,inactive
same,max response,KB-3-1,7.38%
same,max response,NIH3T3,2.3%
O=C(O)c1ccnc(-c2cc(C(=O)NCCc3ccccc3)ccn2)c1,max response,CRL-7250,0.77%
same,max response,HEK293,-13.9%
same,outcome,HaCat,inactive
same,max response,KB-3-1,6.53%
same,max response,NIH3T3,-2.98%
O=C(OCC1=C[C@@H](O)[C@@H]2C=CO[C@@H](O[C@@H]3O[C@H](CO)[C@@H](O)[C@H](O)[C@H]3O)[C@H]12)c1ccc(O)cc1,max response,CRL-7250,-4.11%
same,max response,HEK293,1.2%
same,outcome,HaCat,inactive
same,max response,KB-3-1,1.69%
same,outcome,NIH3T3,inactive
Cn1cc(Nc2cnccc2C(=O)O)c2cccnc21,max response,CRL-7250,1.11%
same,max response,HEK293,-5.52%
same,max response,HaCat,4.86%
same,outcome,KB-3-1,inactive
same,outcome,NIH3T3,inactive
COC(=O)Cn1nc(-c2cccc(OC)c2)c2ccccc21,max response,CRL-7250,4.76%
same,max response,HEK293,-5.92%
same,outcome,HaCat,inactive
same,max response,KB-3-1,1.13%
same,max response,NIH3T3,2.46%
CC(C)CC(NC(=O)OCc1ccccc1)C(=O)NC(CC(C)C)C(=O)NC(CCC(=O)O)C(=O)Nc1ccc2ccccc2c1 (stereo not drawn) (Cbz-Leu-Leu-Glu-βNA; configuration not given here),max response,CRL-7250,-12.3%
same,max response,HEK293,-0.688%
same,outcome,HaCat,inactive
same,outcome,KB-3-1,inactive
same,outcome,NIH3T3,inactive
CC1(C)CCCC2(C)c3c4c(c(=O)oc(=O)c3=CCC12)=CCC1C(C)(C)CCCC41C (stereo not given),max response,CRL-7250,-2.61%
same,max response,HEK293,2.74%
same,max response,HaCat,0.0105%
same,outcome,KB-3-1,inactive
same,outcome,NIH3T3,inactive
CCOc1ncc(S(=O)(=O)N2CCN(CC)CC2)cc1-c1nc2c(CC)n(CCOC)nc2c(=O)[nH]1,outcome,CRL-7250,inactive
same,max response,HEK293,-6.31%
same,max response,HaCat,2.49%
same,outcome,KB-3-1,inactive
same,outcome,NIH3T3,inactive
Cc1cn2cc(CC(=O)N3CCC4(CC3)CN(Cc3ccc(-n5nccn5)cc3Cl)C4)nc2s1,max response,CRL-7250,2.68%
same,Potency,HEK293,16.4 µM (active)
same,max response,HaCat,2.32%
same,max response,KB-3-1,0.0455%
same,outcome,NIH3T3,inactive
COC(=O)c1[nH]c(=O)c2ccccc2c1-c1ccc[nH]1,outcome,CRL-7250,inactive
same,Potency,HEK293,20.6 µM (active)
same,outcome,HaCat,inactive
same,outcome,KB-3-1,inactive
same,outcome,NIH3T3,inactive
